PBM binding z-score data for seven sequences are collected here from the supplement of paper PMC6555819.

Common to all, as to experiment: PBM binding z-score (relative to random genomic background probes); higher = stronger binding; sequences stand for … in GC…GCGATTGACAGCGTAGAATGAAGG
The test system of assay [1] is FXR:RXRa (NR concentration 270 nM, RXRa partner concentration 90 nM). The gist of the method: (§1)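 Custom Agilent 4×180K protein-binding microarrays carried double-stranded probes. Their 34-nt variable regions held direct-repeat seeds, single-nucleotide variants, half-site ablations and random human genomic background sequences. Arrays were incubated 1 h with ligand-free nuclear receptor dimers in PBS pH 7.4, 2% milk, 0.02% Triton X-100, 1 mM DTT, 0.2 mg/mL BSA and 0.4 mg/ml salmon testes DNA. Antibodies against each partner (one per run) detected binding, and scanned fluorescence was regression-normalized. Binding z-scores use random background probes as reference.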

For assay [2], the system named is LXRa:RXRa (NR concentration 270 nM, RXRa partner concentration 90 nM). Put shortly:
as §1

The test system of assay [3] is LXRa homodimer (NR concentration 270 nM). The gist of the method: as §1
For assay [4], the system named is LXRb:RXRa (NR concentration 270 nM, RXRa partner concentration 90 nM). The gist of the method: as §1
Assay [5] deals with LXRb homodimer (NR concentration 270 nM). Put shortly:
as §1

For assay [6], the system named is PPARa:RXRa (NR concentration 270 nM, RXRa partner concentration 90 nM). The gist of the method: as §1
In assay [7] the test system is PPARg:RXRa (NR concentration 180 nM, RXRa partner concentration 90 nM). Put shortly: as §1
Assay [8] concerns PPARg:RXRa 270nM:90nM, anti-RXR (NR concentration 270 nM, RXRa partner concentration 90 nM). Put shortly:
as §1

For assay [9], the system named is PPARg:RXRa 30nM:10nM, anti-RXR (NR concentration 30 nM, RXRa partner concentration 10 nM). The gist of the method:
as §1

In assay [10] the test system is PPARg:RXRa 90nM:30nM, anti-RXR (NR concentration 90 nM, RXRa partner concentration 30 nM). Put shortly:
as §1

The test system of assay [11] is PPARg:RXRa DBDmut IVT, anti-RXR (DBD mutation: RXRa K156A/R161A, NR concentration 270 nM, RXRa partner concentration 90 nM). The gist of the method:
as §1

Assay [12] concerns PPARg:RXRa IVT, anti-PPARg (NR concentration 270 nM, RXRa partner concentration 90 nM). Put shortly:
as §1

Assay [13] deals with PPARg DBDmut:RXRa IVT, anti-PPARg (DBD mutation: PPARg1 K132A/R137A, NR concentration 270 nM, RXRa partner concentration 90 nM). Put shortly:
as §1

Assay [14] concerns PPARg DBDmut IVT, anti-PPARg (DBD mutation: PPARg1 K132A/R137A, NR concentration 270 nM). The gist of the method:
as §1

Assay [15] relates to PPARg homodimer (NR concentration 180 nM). The gist of the method: as §1
Assay [16] relates to PXR:RXRa (NR concentration 270 nM, RXRa partner concentration 90 nM). Put shortly:
as §1

Assay [17] has as its system PXR homodimer (NR concentration 270 nM). Put shortly:
as §1

In assay [18] the test system is RARa homodimer (NR concentration 270 nM). The gist of the method: as §1
Assay [19] relates to RARb:RXRa (NR concentration 270 nM, RXRa partner concentration 90 nM). The gist of the method:
as §1

Consider GATCCAGGGTCAGCTAGAGGCCAGAGTATGGAAA, for which the PBM binding z-score in assay [1] is 4.42; in assay [2] it was 2.62; in assay [3] it was -0.925; in assay [4] it was 2.36; in [5] it was -1.4; in assay [6], 4.38. In addition, the PBM binding z-score was determined as 3.24 in assay [7]; 3.15 in [8]; 0.349 in [9]; 1.66 in [10]; 0.393 in assay [11]; 1.96 in [12]. In addition, the PBM binding z-score in [13] was -0.6; in assay [14], -0.817; in [15], 1.89; in assay [16] it was 3.27; in [17], -0.25; in assay [18] it was -0.417. For the same sequence, in assay [19], the PBM binding z-score is 4.24.

Take CAAACTAGGTCACCGGAAAGTCAAAGTCCGCATG: the PBM binding z-score in assay [1] was found to be 4.54; in assay [2], 3.74; in assay [3], 0.834; in [4] it was 2.79; in [5], 0.685; in [6], 5.64. Also, the PBM binding z-score in [7] was 9.52; in [8], 7.27; in assay [9], 5.72; in assay [10], 7.23; in assay [11] it was 8.88; in [12], 9.33. For the same sequence, the PBM binding z-score was 3.21 in assay [13]; 3.47 in [14]; 2.67 in assay [15]; 2.14 in [16]; 0.0377 in assay [17]; 0.631 in assay [18]. This sequence also registered a PBM binding z-score in [19] of 4.72.

Turning to ATCTCTAGGTAAAGGTCAGTGAAAGATCGATAGA, the PBM binding z-score in assay [1] was 3.48; in [2], 3.55; in [3] it was 1.74; in assay [4] it was 3.42; in [5] it was 1.54; in [6] it was 4.32. In addition, the PBM binding z-score in [7] was 6.77; in [8], 6.29; in assay [9], 4.39; in [10] it was 6.41; in assay [11], 3.45; in [12], 4.2. For the same sequence, the PBM binding z-score turned out to be 1.29 in assay [13]; 1.49 in [14]; 3.73 in [15]; 3.35 in [16]; 1.1 in [17]; 2.88 in assay [18]. In [19], this sequence yielded a PBM binding z-score of 4.53.

With CAAACTAGGTCACAGAGGTCGAAGTCCGTGCGTA, the PBM binding z-score in assay [1] was determined as 4.92; in [2], 4.23; in assay [3] it was 1.74; in assay [4] it was 3.62; in assay [5], 0.575; in assay [6] it was 5.48. The PBM binding z-score in assay [7] was determined as 9; in [8] it was 6.93; in assay [9] it was 5.15; in assay [10], 7.32; in [11], 8.27; in [12], 8.42. Further, the PBM binding z-score in assay [13] turned out to be 2.27; in assay [14], 0.791; in [15] it was 2.22; in assay [16], 4.41; in assay [17] it was 3.65; in [18], 0.511. In addition, the PBM binding z-score in assay [19] turned out to be 4.35.

For the sequence TAGCCTAGGTCATGGGCCAGTTTACCACGCGAAC, the PBM binding z-score in assay [1] was 4.52; in [2], 3.85; in assay [3] it was 0.503; in assay [4] it was 2.26; in assay [5], -0.093; in assay [6], 4.37. Besides, the PBM binding z-score in assay [7] amounted to 3.6; in [8] it was 3.88; in assay [9] it was 0.612; in [10] it was 2.88; in assay [11] it was 1.76; in assay [12] it was 3.27. In addition, the PBM binding z-score in [13] is -0.261; in assay [14] it was -0.602; in assay [15] it was 1.68; in assay [16], 2.12; in assay [17], -0.368; in assay [18], -0.379. The PBM binding z-score in assay [19] was 3.82.

With TTACAAAGGTGAGCTGAGGTCGTTGATCCAACTC, the PBM binding z-score in assay [1] was 2.66; in [2], 3.19; in [3], -0.299; in assay [4], 1.68; in assay [5] it was -0.674; in assay [6] it was 2.86. For the same sequence, the PBM binding z-score in assay [7] stood at 1.57; in [8], 2.39; in [9], 0.713; in [10], 1.38; in [11], 1.9; in [12] it was 2.58. Moreover, the PBM binding z-score was 0.303 in [13]; -0.224 in [14]; 1.41 in assay [15]; 6.04 in assay [16]; 0.268 in [17]; -0.325 in assay [18]. The same sequence gave a PBM binding z-score in assay [19] of 3.23.

In the case of AGTCAGAGTTCATCTAGGTAACGTAAGATATGCT, the PBM binding z-score in [1] amounted to 6.74; in [2] it was 5.36; in [3], 4.78; in [4] it was 3.63; in assay [5], 1.48; in [6] it was 4.64. For the same sequence, the PBM binding z-score in assay [7] turned out to be 4.23; in assay [8], 4.21; in assay [9] it was 1.67; in assay [10] it was 3.42; in assay [11], 0.73; in assay [12], 2.55. Further, the PBM binding z-score was determined as 1.05 in [13]; 0.893 in [14]; 1.46 in assay [15]; 5.25 in [16]; 9.2 in [17]; 1.13 in [18]. The same sequence returned a PBM binding z-score in [19] of 4.3.
